From the supplement of paper PMC3545927
The other results are listed elsewhere or left out. The true hit rate is not given.

Biological target: furin, P09958
Experiment: furin cleavage Z-score vs untreated control; higher = more cleavage, active = 3.5 or more, inactive = 1 or less, 8 variable residues between constant flanks
Procedure, shortened: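 Reactions of 0.01 ml ran for 7.5, 15 or 30 min in 50 mM HEPES pH 7.5 with CaCl2 and NaCl, at 1:10 enzyme:substrate. In them, purified furin acted on bead-held 8-mer peptides fused to a cDNA oligonucleotide. The cleavage Z-score was obtained by lowess-adjusting log sequencing counts of released DNA against furin-free reactions and scaling by median absolute deviation.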

Chain of furin, P09958 (P09958 whole entry): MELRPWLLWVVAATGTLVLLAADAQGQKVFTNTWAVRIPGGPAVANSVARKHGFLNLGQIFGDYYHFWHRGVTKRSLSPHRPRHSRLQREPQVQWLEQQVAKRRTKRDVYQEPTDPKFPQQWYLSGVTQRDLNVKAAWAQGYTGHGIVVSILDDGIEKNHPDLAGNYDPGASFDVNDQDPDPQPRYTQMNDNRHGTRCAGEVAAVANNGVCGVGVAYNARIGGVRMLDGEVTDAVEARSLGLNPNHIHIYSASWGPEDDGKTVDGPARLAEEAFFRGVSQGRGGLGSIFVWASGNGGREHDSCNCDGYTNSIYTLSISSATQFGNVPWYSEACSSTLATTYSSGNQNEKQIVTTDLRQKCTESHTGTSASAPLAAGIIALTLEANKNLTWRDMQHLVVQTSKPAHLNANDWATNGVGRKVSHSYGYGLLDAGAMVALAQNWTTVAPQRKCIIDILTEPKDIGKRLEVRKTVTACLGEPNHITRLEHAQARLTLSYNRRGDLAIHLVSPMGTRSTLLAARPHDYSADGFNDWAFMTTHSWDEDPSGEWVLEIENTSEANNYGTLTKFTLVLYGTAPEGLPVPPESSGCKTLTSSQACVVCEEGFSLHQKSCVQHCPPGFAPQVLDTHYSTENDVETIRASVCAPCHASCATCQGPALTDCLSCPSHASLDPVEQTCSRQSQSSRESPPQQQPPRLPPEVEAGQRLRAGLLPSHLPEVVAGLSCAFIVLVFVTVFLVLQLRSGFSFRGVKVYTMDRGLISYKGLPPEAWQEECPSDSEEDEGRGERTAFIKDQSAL

Sequence: CADSVIDCNTAGNASASA [HC885]
- furin cleavage Z-score (7.5 min): 0.968 (inactive)
- furin cleavage Z-score (15 min): 0.824 (inactive)
- furin cleavage Z-score (30 min): 1.02

Sequence: CAASGVLTTSAGNASASA [HC1511]
- furin cleavage Z-score (7.5 min): -1.03 (inactive)
- furin cleavage Z-score (15 min): -0.000581 (inactive)
- furin cleavage Z-score (30 min): -0.909 (inactive)

Sequence: CAMEECSQHYAGNASASA [HC1769]
- furin cleavage Z-score (7.5 min): 0.65 (inactive)
- furin cleavage Z-score (15 min): 1.28
- furin cleavage Z-score (30 min): 2.12

Sequence: CAGVPPLRAWAGNASASA [HC1617]
- furin cleavage Z-score (7.5 min): 0.794 (inactive)
- furin cleavage Z-score (15 min): 0.986 (inactive)
- furin cleavage Z-score (30 min): 0.446 (inactive)

Sequence: CARKPRPLDPAGNASASA [FS-2563]
- furin cleavage Z-score (7.5 min): 1.12
- furin cleavage Z-score (15 min): 0.612 (inactive)
- furin cleavage Z-score (30 min): 0.941 (inactive)

Sequence: CAVTPIDTTIAGNASASA [HC1436]
- furin cleavage Z-score (7.5 min): -0.162 (inactive)
- furin cleavage Z-score (15 min): -2.25 (inactive)
- furin cleavage Z-score (30 min): -0.263 (inactive)

Sequence: CAQPEYDLELAGNASASA [HC1548]
- furin cleavage Z-score (7.5 min): 1.74
- furin cleavage Z-score (15 min): 0.744 (inactive)
- furin cleavage Z-score (30 min): 0.874 (inactive)

Sequence: CARKPRDLELAGNASASA [FS-2038]
- furin cleavage Z-score (7.5 min): 8.14 (active)
- furin cleavage Z-score (15 min): 11 (active)
- furin cleavage Z-score (30 min): 10.9 (active)

Sequence: CARKSRDMEIAGNASASA [FS-2980]
- furin cleavage Z-score (7.5 min): 0.641 (inactive)
- furin cleavage Z-score (15 min): -0.334 (inactive)
- furin cleavage Z-score (30 min): 1.3

Sequence: CARKPRDYTIAGNASASA [FS-2695]
- furin cleavage Z-score (7.5 min): 0.48 (inactive)
- furin cleavage Z-score (15 min): 0.851 (inactive)
- furin cleavage Z-score (30 min): 3.93 (active)

Sequence: CAAAVTSPLTAGNASASA [HC1058]
- furin cleavage Z-score (7.5 min): 0.302 (inactive)
- furin cleavage Z-score (15 min): -1.38 (inactive)
- furin cleavage Z-score (30 min): -0.302 (inactive)

Sequence: CARNSTGLYHAGNASASA [HC258]
- furin cleavage Z-score (7.5 min): 0.587 (inactive)
- furin cleavage Z-score (15 min): -0.804 (inactive)
- furin cleavage Z-score (30 min): -0.846 (inactive)

Sequence: CATTALVMAQAGNASASA [HC325]
- furin cleavage Z-score (7.5 min): 0.431 (inactive)
- furin cleavage Z-score (15 min): -0.525 (inactive)
- furin cleavage Z-score (30 min): -0.108 (inactive)

Sequence: CAMETCSQHLAGNASASA [HC1718]
- furin cleavage Z-score (7.5 min): -0.505 (inactive)
- furin cleavage Z-score (15 min): 1.16
- furin cleavage Z-score (30 min): 2.25

Sequence: CARLGRIVDRAGNASASA [FS-1737]
- furin cleavage Z-score (7.5 min): -0.217 (inactive)
- furin cleavage Z-score (15 min): -0.37 (inactive)
- furin cleavage Z-score (30 min): 0.14 (inactive)

Sequence: CARLRRPIGKAGNASASA [FS-3160]
- furin cleavage Z-score (7.5 min): -0.962 (inactive)
- furin cleavage Z-score (15 min): -0.579 (inactive)
- furin cleavage Z-score (30 min): -1.27 (inactive)

Sequence: CARLGRSIDDAGNASASA [FS-2275]
- furin cleavage Z-score (7.5 min): 5.11 (active)
- furin cleavage Z-score (15 min): 6.98 (active)
- furin cleavage Z-score (30 min): 5.82 (active)

Sequence: CARLKRYHSQAGNASASA [FS-2156]
- furin cleavage Z-score (7.5 min): 1.21
- furin cleavage Z-score (15 min): -0.314 (inactive)
- furin cleavage Z-score (30 min): 1.6

Sequence: CARLKREIEKAGNASASA [FS-2431]
- furin cleavage Z-score (7.5 min): 9.68 (active)
- furin cleavage Z-score (15 min): 9.27 (active)
- furin cleavage Z-score (30 min): 9.19 (active)

Sequence: CARLKRSRLKAGNASASA [FS-1741]
- furin cleavage Z-score (7.5 min): 3.6 (active)
- furin cleavage Z-score (15 min): 6.18 (active)
- furin cleavage Z-score (30 min): 7.33 (active)

Sequence: CARLKRNQEKAGNASASA [FS-2707]
- furin cleavage Z-score (7.5 min): -0.221 (inactive)
- furin cleavage Z-score (15 min): 0.44 (inactive)
- furin cleavage Z-score (30 min): 1.38

Sequence: CARLRKDQLKAGNASASA [FS-2432]
- furin cleavage Z-score (7.5 min): -0.25 (inactive)
- furin cleavage Z-score (15 min): 0.106 (inactive)
- furin cleavage Z-score (30 min): 1.29

Sequence: CARLKRNIGYAGNASASA [FS-1962]
- furin cleavage Z-score (7.5 min): 4.52 (active)
- furin cleavage Z-score (15 min): 7.71 (active)
- furin cleavage Z-score (30 min): 8.24 (active)

Sequence: CAIVPCHRPSAGNASASA [HC2304]
- furin cleavage Z-score (7.5 min): 0.422 (inactive)
- furin cleavage Z-score (15 min): 0.63 (inactive)
- furin cleavage Z-score (30 min): 0.055 (inactive)

Sequence: CAGKSTKVPAAGNASASA [HC778]
- furin cleavage Z-score (7.5 min): 1.37
- furin cleavage Z-score (15 min): 0.655 (inactive)
- furin cleavage Z-score (30 min): -0.125 (inactive)

Sequence: CAEMTTPCSGAGNASASA [HC1966]
- furin cleavage Z-score (7.5 min): -0.105 (inactive)
- furin cleavage Z-score (15 min): -0.176 (inactive)
- furin cleavage Z-score (30 min): -0.555 (inactive)

Sequence: CASSEANAEDAGNASASA [HC1365]
- furin cleavage Z-score (7.5 min): -1.29 (inactive)
- furin cleavage Z-score (15 min): -2.48 (inactive)
- furin cleavage Z-score (30 min): -1.24 (inactive)

Sequence: CAVAGALVAFAGNASASA [HC1090]
- furin cleavage Z-score (7.5 min): 1.08
- furin cleavage Z-score (15 min): -1.61 (inactive)
- furin cleavage Z-score (30 min): -0.599 (inactive)

Sequence: CARLKRSPDKAGNASASA [FS-2277]
- furin cleavage Z-score (7.5 min): 9.81 (active)
- furin cleavage Z-score (15 min): 12.1 (active)
- furin cleavage Z-score (30 min): 8.68 (active)

Sequence: CARLTRSNSKAGNASASA [FS-1750]
- furin cleavage Z-score (7.5 min): -0.152 (inactive)
- furin cleavage Z-score (15 min): 1.68
- furin cleavage Z-score (30 min): -1.49 (inactive)

Sequence: CARLKRFSMVAGNASASA [FS-2705]
- furin cleavage Z-score (7.5 min): 1.5
- furin cleavage Z-score (15 min): 0.596 (inactive)
- furin cleavage Z-score (30 min): 2.46

Sequence: CAHIDLLVGSAGNASASA [HC291]
- furin cleavage Z-score (7.5 min): -0.513 (inactive)
- furin cleavage Z-score (15 min): -1.31 (inactive)
- furin cleavage Z-score (30 min): -1.06 (inactive)

Sequence: CARSGRVVGSAGNASASA [FS-3235]
- furin cleavage Z-score (7.5 min): -1.67 (inactive)
- furin cleavage Z-score (15 min): 0.0813 (inactive)
- furin cleavage Z-score (30 min): 0.573 (inactive)

Sequence: CALATRSFGSAGNASASA [HC1334]
- furin cleavage Z-score (7.5 min): -0.496 (inactive)
- furin cleavage Z-score (15 min): 0.424 (inactive)
- furin cleavage Z-score (30 min): -0.551 (inactive)

Sequence: CARSKRRKYSAGNASASA [FS-2380]
- furin cleavage Z-score (7.5 min): 0.793 (inactive)
- furin cleavage Z-score (15 min): -0.279 (inactive)
- furin cleavage Z-score (30 min): 0.723 (inactive)

Sequence: CARAGRDVGSAGNASASA [FS-1989]
- furin cleavage Z-score (7.5 min): 2.62
- furin cleavage Z-score (15 min): 3.76 (active)
- furin cleavage Z-score (30 min): 2.8

Sequence: CARSYRGISSAGNASASA [FS-2093]
- furin cleavage Z-score (7.5 min): 1.39
- furin cleavage Z-score (15 min): -0.63 (inactive)
- furin cleavage Z-score (30 min): 0.639 (inactive)

Sequence: CARSKRDGSEAGNASASA [FS-1868]
- furin cleavage Z-score (7.5 min): 3.53 (active)
- furin cleavage Z-score (15 min): 5.29 (active)
- furin cleavage Z-score (30 min): 5.43 (active)

Sequence: CARSKRDVGSAGNASASA [FS-2379]
- furin cleavage Z-score (7.5 min): 11.6 (active)
- furin cleavage Z-score (15 min): 11.3 (active)
- furin cleavage Z-score (30 min): 8.54 (active)

Sequence: CARSKKIFGSAGNASASA [FS-2405]
- furin cleavage Z-score (7.5 min): -1.12 (inactive)
- furin cleavage Z-score (15 min): -0.175 (inactive)
- furin cleavage Z-score (30 min): 0.546 (inactive)

Sequence: CARSKRDISSAGNASASA [FS-3083]
- furin cleavage Z-score (7.5 min): 9.51 (active)
- furin cleavage Z-score (15 min): 11.2 (active)
- furin cleavage Z-score (30 min): 9.07 (active)

Sequence: CASTPCSAFLAGNASASA [HC2547]
- furin cleavage Z-score (7.5 min): -0.397 (inactive)
- furin cleavage Z-score (15 min): -0.0879 (inactive)
- furin cleavage Z-score (30 min): 0.628 (inactive)
